# Bioassay records: PubChem BioAssay, National Center for Advancing Translational Sciences (NCATS)
# This excerpt belongs to a sample that is enriched for hits.
# Pf Dd2 growth: qHTS Primary assay for Inhibitors of Plasmodium falciparum Dd2 growth in vitro. P. falciparum Dd2 growth, SYBR Green, 72 h. Potency, µM (titrated, usually from 28.9 µM), hits mostly inhibitors. 4.3% of 120,000 active; active means well fitted inhibition curve with a large enough effect; further: nearly all actives have a fitted effect of over 65% in size
#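 Infected erythrocytes (Dd2, 0.3% parasitemia, 2.5% hematocrit final) are added to compound in RPMI-1640/Albumax II medium, grown 72 h at 37C in low oxygen, then lysed with saponin/Triton-X containing SYBR Green and read by fluorescence.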
# A number is an active result; i = inactive; [ ] = another dose, or the depositor's remark.
SMILES,Pf Dd2 growth
COc1ccc(C(=O)NC2CCN(c3cn[nH]c(=O)c3)CC2)cc1,i
COCC1CN(C(C)=O)CC12CCN(Cc1cccc(OC)c1OC)CC2 (stereo not drawn),i
O=C(Nc1ccccc1)c1cccc2c(=O)c3c([nH]c12)CCCC3,4.5µM
CCCN(CC1CCOC1)S(=O)(=O)c1ccc(Br)s1 (stereo not drawn),i[5.79 µM]
COc1cccc(CN2CCCCCCNC(=O)CC2c2ccccc2)c1OC (stereo not drawn),7.9µM
Cc1ccc(C(C)NC(=O)c2cc(COc3ccccc3)[nH]n2)c(C)c1 (stereo not drawn),i
CCc1nnc([C@@H]2CC(F)(F)CN2C(=O)Cn2cccn2)o1,i
O=C1NC2(Cc3ccccc31)CN(CC1CCCC1)C2,i
O=C1Cc2cc(S(=O)(=O)Nc3cccc(C(F)(F)F)c3)cc3c2N1CCC3,i
Clc1cnccc1CN1CCNc2cnc(Oc3ccccc3)cc2C1,i
C[C@@H]1CNC[C@H]1c1nc(-c2ccncc2)no1,i[5.79 µM]
Oc1cccc(Nc2nc(-c3ccccc3)nc3ccccc23)c1,i
COc1cc2c(cc1OCc1ccccc1)NC(=O)C21CCN(Cc2ccccc2)CC1,i
CC(=O)Nc1ccc(CN2C(=O)OC3(CCN(Cc4ccccc4)CC3)C2(C)c2ccccc2)cc1 (stereo not drawn),i
Cc1cc(OC2CN(Cc3ccc(F)cc3)C2)ccc1F,i
Cc1ccc([C@@H]2CN(C(=O)c3snnc3C)[C@@H]3C4CCN(CC4)[C@@H]32)cc1,14.1µM
CC(C)CCNC(=O)c1cc2n(n1)CC(c1ccc3c(c1)OCO3)OC2 (stereo not drawn),i
O=C(COc1ccccc1)Nc1ccc([C@@H](O)[C@H]2COCC(=O)N2CC2CC2)cc1,i
COc1cc2c(cc1Oc1ccccc1)NC(=O)C21CCN(c2ncccn2)CC1,i
Cc1c(Cl)cccc1NC(=O)Cn1c(=O)n(Cc2nc(-c3ccccc3)no2)c(=O)c2cc3c(cc21)OCO3,i
COCCNC(=O)c1ccc2c(c1)N(C)C(CC(=O)N(C)C(C)C)CO2 (stereo not drawn),i
O=C(N[C@H]1CO[C@H]2[C@@H]1OC[C@@H]2n1nnnc1Oc1cccc(N2CCOCC2)c1)N1CCOCC1,i
Cn1c(CN2CCC3(CCNCC3)C2)nc2ccccc21,i
NC(=O)CNC(=O)c1cc2c(s1)CCN(C(=O)c1ccc(Cl)cc1)C2,i
CSc1ccc(-c2nc3cc(C)ccn3c2Nc2ccc(C)cc2)cc1,i
SMILES,Pf Dd2 growth
CC(=O)N[C@@H]1CN(Cc2cccc(C#N)c2)C[C@H]1CO,i
Cc1ccccc1C(=O)N1CCn2c(nn(-c3ccc(F)cc3)c2=O)C1,i
COc1ccc(-c2noc([C@@H]3CCCN3C(=O)c3cc(Cl)ccc3OC)n2)cc1,i
COc1cccc(CN2CCNC(=O)C2CC(=O)N2CCNC(=O)C2)c1OC (stereo not drawn),i
CCCCc1ncc(-c2nccn2Cc2noc(CC(C)C)n2)[nH]1,i
COc1ccc([C@@H]2CN(C(=O)Nc3ccc(C)cc3)[C@@H]3C4CCN(CC4)[C@@H]32)cc1,i
COc1nccnc1NC1CCN(C(=O)c2ccc3[nH]ccc3c2)CC1,i[5.79 µM]
COc1cccc(CN2CCCOCCNC(=O)CC2)c1OC,i
COC(=O)c1c(NC(=O)/C=C/c2ccc(OC)c(OC)c2)sc2c1CCC2,i
COc1cccc(CN2CCCCCNC(=O)CC2c2ccccc2)c1OC (stereo not drawn),11µM
COc1ccc(CN2CCC3(CC2)OC(=O)N(Cc2ccccc2C#N)C3(C)c2ccccc2)cc1O (stereo not drawn),i
Cc1cc(C)n(-c2nnc(Nc3ccc(C)c(C)c3)c3ccccc23)n1,i
COc1ccc(C(=O)N2CCC(n3cc(-c4nc(C)no4)nn3)CC2)cc1F,i
OCCNc1ncnc2ccc(-c3cccc(O)c3)cc12,8.9µM
CNC(=O)c1cccc(-c2cnc(Nc3ccccc3)c3c2CCO3)c1,i
Fc1cccc(-c2cnc(Nc3cncnc3)c3c2CCO3)c1,i
Cc1ncsc1C1N(C2CCNCC2)C(=O)C12CCCC2 (stereo not drawn),i
CCCNC(=O)N1CCC(c2nc(CCOc3cccc(C)c3)no2)C1 (stereo not drawn),i
NC(=O)c1ccc(-c2cccc3c2CCNC3)s1,i
COCc1nncn1C1CCN(C(=O)c2cc(C)cc(C)c2)CC1,i
COc1ccc(-c2noc(Nc3ccc(C)c(C)c3)n2)cc1,i
Cc1ccn(CC(=O)N2C[C@@H](COc3ccccc3)[C@H](C(N)=O)C2)n1,i
CC(CNC(=O)c1noc(-c2ccc3c(c2)OCO3)n1)c1ccccc1 (stereo not drawn),i
Cc1ccc(-c2nnc(Nc3ccc(Br)cc3)c3ccccc23)cc1S(=O)(=O)NCC1CCCO1 (stereo not drawn),10µM
Cc1ccc(CN2C(=O)NC3(CCCN(C(=O)c4cccc(C)c4)C3)C2=O)cc1 (stereo not drawn),i
SMILES,Pf Dd2 growth
CCCOc1ccccc1C(C)Nc1nc(-c2cccnc2)nc2c1CNC2 (stereo not drawn),11µM
COc1ccc(S(=O)(=O)NCC2Cn3cccc3C(=O)N2C)cc1 (stereo not drawn),i
Cc1ccc(CN2CCCN(Cc3ccncc3)C(c3ccccc3)CC(=O)NCC2)o1 (stereo not drawn),1.8µM
Cc1ccc(-n2c(=O)c3ccc(C(=O)NCc4ccccc4Cl)cc3n(CC(N)=O)c2=O)cc1,i
COc1ccc(CN2Cc3[nH]nc(-c4ccccc4OC)c3CC2=O)cc1,i
O=C([C@@H]1C[C@H](Oc2cccnc2)CN1C(=O)c1cc2ccccc2[nH]1)N1CCCC1,i
O=c1c2nc(-c3cccc(C(F)(F)F)c3)ccc2ncn1Cc1ccccn1,i
Cc1ccc(C(=O)N2CCc3sc(C(=O)NCc4cc(F)cc(F)c4)cc3C2)cc1,8.9µM
CCCN(CC1CCOC1)C(=O)Nc1c(F)cccc1F (stereo not drawn),i
O=C([C@@H]1C[C@H](Oc2ccccc2)CN1S(=O)(=O)c1ccccc1)N1CCCC1,i
CNC(=O)CCC[C@@H]1[C@H]2CCCN3CCC[C@@H](CN1C(=O)CCOC)[C@@H]23,i
O=C(NCc1ccccc1)c1cnc2n1CCN(Cc1cccc(O)c1)CC2,i
CCN1CCN(CCNC(=O)C2CCCCC(=O)N2Cc2ccccc2)CC1 (stereo not drawn),i
COc1cc2c(cc1OCc1ccccc1)NC(=O)C21CCN(Cc2ccncc2)CC1,13µM
CCOC(=O)c1ccc(N2C(=O)c3[nH]nc(-c4ccc(OC)cc4)c3C2c2ccc(C)cc2)cc1 (stereo not drawn),8.9µM
O=C(c1ccccc1F)N1CCC2(CC1)C(=NC1CCCC1)NC(=O)N2c1cccnc1,i
CC(C)c1ccc(CNC(=O)c2cc3n(n2)CC(c2ccc4c(c2)OCO4)OC3)cc1 (stereo not drawn),i
COc1ccc(-c2noc([C@@H]3CCCN3C(=O)c3ccc(F)cc3Cl)n2)cc1,i
CCN(Cc1ccccc1)C(=O)CCC[C@H]1NC[C@@H]2CC1CN(Cc1ccccc1)C2,13µM
CCOc1ccc(Nc2nc(C)c(NC(=O)c3ccc(C)cc3)c(Nc3ccc(OCC)cc3)n2)cc1,i
COc1ccc(/C=C/C(=O)Nc2sc3c(c2C(N)=O)CCCC3)cc1,i
COc1cc2c(cc1Oc1ccccc1)NC(=O)C21CCN(Cc2ccccc2)CC1,i
c1coc(-c2nc3ccccn3c2Nc2ccc3c(c2)OCCO3)c1,i
